For 17 molecules, Potency, outcome and activation results are on record in PubChem BioAssay (Tox21).

SMILES strings stand for the structures. Several values for one entry are separate records, joined by “and”; a condition that tells them apart may be missing. Equal values may be shown once. Unmarked numbers belong to inactive results. Activity calls are given as the source filed them. Unless noted, calls come from the whole dose curve; as a rule, active = well fitted curve in the direction sought with a large enough effect in the repeat runs; inconclusive = weak or mixed curves; inactive = no such curve, though single readings can be large; an effect the other way counts as inactive or inconclusive.

A short description of assay [1]: qHTS assay for identifying genotoxic compounds that show differential cytotoxicity against isogenic chicken DT40 cell lines with known DNA damage response pathways - wild type cell line (AID 743012). Note: nearly all actives have a fitted effect of over 60% in size. Note: potency is the fitted concentration of half-maximal effect. The essentials:
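First, wild type DT40 cells were plated at 300 per well and equilibrated about 0.5 h at 37 C/5% CO2. Next, compounds in DMSO were added and exposure lasted 40 h. Finally, CellTiter-Glo was added for 30 min at room temperature and luminescence recorded.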

Assay [2] can be described thus: qHTS assay for identifying genotoxic compounds that show differential cytotoxicity against isogenic chicken DT40 cell lines with known DNA damage response pathways - Rad54/Ku70 mutant cell line (AID 743015). Note: nearly all actives have a fitted effect of over 60% in size. Note: potency is the fitted concentration of half-maximal effect. For orientation: qHTS replaces the single test concentration by a dilution series.
Assay [3] is described as follows: qHTS assay to identify small molecule antagonists of the androgen receptor (AR) signaling pathway - cell viability counter screen (AID 743033; note: nearly all actives have a fitted effect of over 45% in size; note: potency is the fitted concentration of half-maximal effect).
For assay [4], the target named is Androgen receptor (Homo sapiens) (UniProt P10275). Briefly: qHTS assay to identify small molecule antagonists of the androgen receptor (AR) signaling pathway (AID 743035; active = well fitted inhibition curve with a large enough effect in the signal ratio in the repeat runs, not every such curve was filed as active; inconclusive = weak or mixed curves, or effect the other way; inactive = no such curve, though single readings can be large or run the other way; the % refers to the signal ratio; note: potency is the fitted concentration of half-maximal effect). In a few lines: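 Beta-lactamase FRET read (2 h RT incubation with LiveBLAzer B/G) following 16 h of compound plus R1881 treatment of AR-UAS-bla HEK293 cells, which had been pre-incubated 4 h at 37C.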

Assay [5] shares this target. Kind of assay: qHTS assay to identify small molecule agonists of the androgen receptor (AR) signaling pathway (AID 743036; active = well fitted activation curve with a large enough effect in the signal ratio in the repeat runs, with a control signal flat, not every such curve was filed as active; inconclusive = weak or mixed curves, or effect the other way; inactive = no such curve, though single readings can be large or run the other way; the % refers to the signal ratio). In a few lines: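 Reporter line: GeneBLAzer AR-UAS-bla-GripTite (HEK293). Steps: plate cells, 4 h rest, add compounds, 16 h at 37C, add LiveBLAzer B/G substrate, 2 h at RT, read fluorescence.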
Assay [6] can be described thus: qHTS assay to identify small molecule antagonists of the androgen receptor (AR) signaling pathway using the MDA cell line - cell viability counter screen (AID 743041; note: nearly all actives have a fitted effect of over 45% in size). The essentials: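 Same-well cytotoxicity was assessed by CellTiter-Fluor in MDA-kb2 AR-luc cells after 16 h of compound treatment under R1881 agonism.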
Assay [7] addresses Androgen receptor (Homo sapiens) (UniProt P10275). Kind of assay: qHTS assay to identify small molecule antagonists of the androgen receptor (AR) signaling pathway using the MDA cell line (AID 743042; note: nearly all actives have a fitted effect of over 55% in size; note: potency is the fitted concentration of half-maximal effect). The essentials: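 MDA-kb2 breast carcinoma cells carrying MMTV-luciferase (AR/GR responsive) were co-treated with compounds and the agonist R1881 for 16 h at 37C. Inhibition read as ONE-Glo luminescence; CellTiter-Fluor fluorescence measured in parallel for cytotoxicity.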

Assay [8] in a line: qHTS assay to identify small molecule antagonists of the thyroid receptor (TR) signaling pathway (AID 743065). Note: nearly all actives have a fitted effect of over 55% in size. Note: potency is the fitted concentration of half-maximal effect. The essentials: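 GH3.TRE-Luc rat pituitary cells (two TREs driving luciferase) were dosed with compound, then stimulated with 1 nM T3 (final) for 23.5 h at 37 C. ONE-Glo luminescence was the read-out, with CellTiter-Fluor fluorescence as the cytotoxicity counter-screen.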

Assay [9] relates to thyroid hormone receptor (rat, GH3 cells). Briefly: qHTS assay to identify small molecule agonists of the thyroid receptor (TR) signaling pathway (AID 743066; calls by dose curve).
Assay [10] has as its target Estrogen receptor (Homo sapiens) (UniProt P03372). Briefly: qHTS assay to identify small molecule antagonists of the estrogen receptor alpha (ER-alpha) signaling pathway (AID 743069; active = well fitted curve in the direction sought with a large enough effect in the signal ratio in the repeat runs, not every such curve was filed as active; inconclusive = weak or mixed curves, or effect the other way; inactive = no such curve, though single readings can be large or run the other way; the % refers to the signal ratio; note: potency is the fitted concentration of half-maximal effect). In a few lines: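 Reporter cells (ER-alpha-bla, HEK293 background) are conditioned overnight in stripped-serum medium (2% charcoal-stripped FBS). Compound and 17beta-estradiol exposure runs 18 hr at 37C, 5% CO2.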

The nature of assay [11]: qHTS assay to identify small molecule antagonists of the estrogen receptor alpha (ER-alpha) signaling pathway - cell viability counter screen (AID 743074; calls by dose curve;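 note: HEK293 cells carrying ER-alpha-UAS-bla reporter stimulated with 17beta-estradiol; nearly all actives have a fitted effect of over 45% in size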).
Assay [12] concerns the target Estrogen receptor (Homo sapiens) (UniProt P03372). Kind of assay: qHTS assay to identify small molecule agonists of the estrogen receptor alpha (ER-alpha) signaling pathway (AID 743075; calls by dose curve;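 note: HEK293 GripTite cells with ER-alpha and UAS-driven beta-lactamase reporter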; note: potency is the fitted concentration of half-maximal effect).
For assay [13] the target is unchanged. Kind of assay: qHTS assay to identify small molecule agonists of the estrogen receptor alpha (ER-alpha) signaling pathway using the BG1 cell line (AID 743079). Note: nearly all actives have a fitted effect of over 20% in size. Particulars: BG1Luc4E2 cells, ERE-luciferase agonist, 22 h.
The nature of assay [14]: qHTS assay to identify small molecule antagonists of the estrogen receptor alpha (ER-alpha) signaling pathway using the BG1 cell line (AID 743080; calls by dose curve;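 note: BG1 cells stimulated with 17beta-estradiol alongside compound; nearly all actives have a fitted effect of over 25% in size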; note: potency is the fitted concentration of half-maximal effect). The essentials:
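Luciferase inhibition measured with ONE-Glo after 30 min at RT in BG1Luc4E2 cells given test compounds and 17beta-estradiol for 21.5 h at 37 C; CellTiter-Fluor viability read in the same wells beforehand.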

Assay [15] deals with Aromatase (Homo sapiens) (UniProt P11511). Briefly: qHTS assay to identify aromatase inhibitors (AID 743083). Note: nearly all actives have a fitted effect of over 55% in size. Note: potency is the fitted concentration of half-maximal effect.
Assay [16] in a line: qHTS assay to identify aromatase inhibitors - cell viability counter screen (AID 743084).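 Note: cells stimulated with testosterone during compound exposure; nearly all actives have a fitted effect of over 55% in size.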 Note: potency is the fitted concentration of half-maximal effect.
The nature of assay [17]: qHTS assay to identify small molecule antagonists of the thyroid receptor (TR) signaling pathway - cell viability counter screen (AID 743064). Note: nearly all actives have a fitted effect of over 50% in size. Note: potency is the fitted concentration of half-maximal effect. The essentials: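 Plate GH3.TRE-Luc cells; incubate 4 h at 37 °C; add compound, then T3 to 1 nM final; incubate 23.5 h; add CellTiter-Fluor; incubate 30 min at 37 °C, 5% CO2; read fluorescence.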
Assay [18] in a line: qHTS assay to identify small molecule antagonists of the estrogen receptor alpha (ER-alpha) signaling pathway using the BG1 cell line - cell viability counter screen (AID 743081).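 Note: compound given together with 17beta-estradiol as the ER stimulus; nearly all actives have a fitted effect of over 45% in size.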
The nature of assay [19]: qHTS assay for identifying genotoxic compounds that show differential cytotoxicity against isogenic chicken DT40 cell lines with known DNA damage response pathways - Rev3 mutant cell line (AID 743014). Note: nearly all actives have a fitted effect of over 55% in size. Note: potency is the fitted concentration of half-maximal effect.
% is set by controls: 0 for no effect and ±100 for the full control effect.

Estrogen receptor (Homo sapiens), sequence (P03372 whole entry, looked up): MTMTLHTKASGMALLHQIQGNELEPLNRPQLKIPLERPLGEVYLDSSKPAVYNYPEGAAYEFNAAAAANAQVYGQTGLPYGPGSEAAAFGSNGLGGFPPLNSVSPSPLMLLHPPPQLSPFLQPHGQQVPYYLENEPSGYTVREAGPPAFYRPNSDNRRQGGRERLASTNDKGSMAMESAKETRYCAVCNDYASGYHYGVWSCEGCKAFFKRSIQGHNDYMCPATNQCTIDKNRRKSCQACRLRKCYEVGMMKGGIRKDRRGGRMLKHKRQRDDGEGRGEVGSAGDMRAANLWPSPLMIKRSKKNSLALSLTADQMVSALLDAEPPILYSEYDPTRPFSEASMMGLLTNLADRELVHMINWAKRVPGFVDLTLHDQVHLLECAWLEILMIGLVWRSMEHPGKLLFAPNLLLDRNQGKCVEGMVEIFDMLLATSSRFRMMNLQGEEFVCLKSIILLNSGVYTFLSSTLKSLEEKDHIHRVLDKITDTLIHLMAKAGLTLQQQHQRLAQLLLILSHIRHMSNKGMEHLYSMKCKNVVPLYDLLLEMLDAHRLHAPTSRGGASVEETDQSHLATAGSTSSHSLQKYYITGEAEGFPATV
Androgen receptor (Homo sapiens), sequence (P10275 whole entry, looked up): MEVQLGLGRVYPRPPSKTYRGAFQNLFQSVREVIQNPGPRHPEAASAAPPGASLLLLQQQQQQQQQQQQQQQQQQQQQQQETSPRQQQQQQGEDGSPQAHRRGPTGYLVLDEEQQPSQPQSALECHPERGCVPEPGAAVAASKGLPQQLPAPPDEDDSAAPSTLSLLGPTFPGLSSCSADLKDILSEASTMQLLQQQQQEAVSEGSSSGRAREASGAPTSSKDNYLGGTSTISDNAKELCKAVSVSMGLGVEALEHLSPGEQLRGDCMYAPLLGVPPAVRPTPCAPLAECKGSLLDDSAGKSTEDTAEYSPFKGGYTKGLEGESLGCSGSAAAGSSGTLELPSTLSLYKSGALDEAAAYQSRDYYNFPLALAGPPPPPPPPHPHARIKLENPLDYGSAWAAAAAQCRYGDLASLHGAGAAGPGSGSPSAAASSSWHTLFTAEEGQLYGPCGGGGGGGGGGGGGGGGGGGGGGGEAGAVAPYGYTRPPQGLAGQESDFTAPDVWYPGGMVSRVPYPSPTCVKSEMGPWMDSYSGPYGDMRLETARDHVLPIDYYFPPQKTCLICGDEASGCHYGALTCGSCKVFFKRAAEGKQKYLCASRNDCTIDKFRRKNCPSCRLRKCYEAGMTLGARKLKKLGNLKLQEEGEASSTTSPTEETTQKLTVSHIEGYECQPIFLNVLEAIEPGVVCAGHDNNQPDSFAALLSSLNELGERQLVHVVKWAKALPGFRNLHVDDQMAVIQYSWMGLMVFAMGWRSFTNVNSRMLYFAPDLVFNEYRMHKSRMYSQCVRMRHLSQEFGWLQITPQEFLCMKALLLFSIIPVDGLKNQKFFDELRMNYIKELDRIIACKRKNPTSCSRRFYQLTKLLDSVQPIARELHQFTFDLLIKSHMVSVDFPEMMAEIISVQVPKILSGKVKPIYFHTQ
Aromatase (Homo sapiens), sequence (P11511 whole entry, looked up): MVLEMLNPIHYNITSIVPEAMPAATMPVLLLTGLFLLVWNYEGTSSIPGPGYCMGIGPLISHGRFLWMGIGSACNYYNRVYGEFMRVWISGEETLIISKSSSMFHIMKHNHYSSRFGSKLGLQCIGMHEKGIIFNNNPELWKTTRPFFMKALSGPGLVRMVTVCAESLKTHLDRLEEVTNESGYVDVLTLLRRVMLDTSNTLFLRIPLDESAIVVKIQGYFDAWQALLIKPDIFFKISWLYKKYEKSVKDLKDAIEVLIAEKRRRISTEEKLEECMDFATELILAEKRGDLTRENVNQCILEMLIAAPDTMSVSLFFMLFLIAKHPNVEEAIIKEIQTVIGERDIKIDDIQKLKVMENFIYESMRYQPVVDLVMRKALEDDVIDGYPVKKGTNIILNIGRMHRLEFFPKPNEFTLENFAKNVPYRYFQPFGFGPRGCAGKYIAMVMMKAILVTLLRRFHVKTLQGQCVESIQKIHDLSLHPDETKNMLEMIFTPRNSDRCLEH

Consider `C[C@H]1CCCC(=O)CCC/C=C/c2cc(O)cc(O)c2C(=O)O1`, for which the Potency in assay [1] is 20.9 µM (active) and 20 µM (active); in assay [2], 16.6 µM (active) and 17.8 µM (active); in assay [3] it was 42.1 µM (active); in assay [4] it was 20.2 µM (active); in assay [7], 52.5 µM (active); in assay [8] it was 23.4 µM (active) and 15.9 µM (active). Also, the Potency is 47.2 µM [inconclusive] (active) in assay [10]; 13.3 nM [inconclusive] (active) and 71.5 nM [inconclusive] (active) in assay [12]; 22.4 µM (active) in [14]; 23.4 µM (active) in assay [15]; 18.6 µM (active) in [16]. Besides, the outcome in assay [5] was inactive. Also, the Potency result in assay [6], in [9] and in [11] was “inactive” in each case. Also, the activation was -13.6% (active) in assay [13] (at 32.5 µM (top of the series)) and -34.9% (active) in assay [13] (at 70.3 µM (top of the series)).
In the case of `Cc1ccc2c(c1)C1CN(C)CCC1N2` (stereo unspecified), the Potency entry in assay [1], in assay [3], in [17], in assay [8], in assay [9] and in [11] was “inactive” throughout. Moreover, the Potency entry in assay [12], in [14], in assay [18], in [15] and in assay [16] was “inactive” throughout. In addition, in assay [13] (at 70.3 µM (top of the series)), the activation is -4.51%.
As for `ClC1=C(Cl)C2(Cl)C(CBr)CC1(Cl)C2(Cl)Cl` (stereo unspecified), the Potency was 27.3 µM (active) in assay [19]; 26.6 µM (active) and 48.6 µM (active) in assay [17]. Further, the Potency entry in assay [3], in assay [6], in assay [9], in [11], in assay [12] and in assay [14] was “inactive” throughout. Also, the Potency result in assay [18], in assay [15] and in assay [16] was “inactive” in each case. Moreover, the activation in assay [13] (at 70.3 µM (top of the series)) is -8.81% and -11.5%.
In the case of `CCN(CC)CCOC(=O)C(O)(c1ccccc1)c1ccccc1`, the Potency entry in assay [1], in assay [19], in [3], in assay [17], in assay [9] and in assay [10] was “inactive” throughout. The Potency result in assay [11], in assay [12], in [14], in assay [18], in assay [15] and in assay [16] was “inactive” each time. Also, the activation in assay [13] (at 70.3 µM (top of the series)) is 1.82%.
Consider `N#CC(Br)(Br)C(N)=O`, for which the Potency in assay [19] is 61.1 µM (active). Also, the Potency entry in assay [17], in assay [8], in assay [11], in [18] and in [16] was “inactive” in each case.
For `COc1ccc2c(C(=O)c3ccc(Cl)cc3)c(C)n(CC(=O)O)c2c1`, the Potency result in [1], in [2], in [3], in assay [6], in assay [9] and in [11] was “inactive” in each case. For the same molecule, the Potency result in [18], in assay [15] and in [16] was “inactive” throughout.
Consider `C=CCN1CC[C@]23CCCC[C@H]2[C@H]1Cc1ccc(O)cc13`, for which the figures for the Potency in assay [1] and in [8] were 21.1 µM (active) and 29.8 µM (active), respectively. In addition, the Potency result in assay [2], in [3], in assay [9], in assay [11], in [18] and in [15] was “inactive” in each case. Further, in assay [16], the Potency result is “inactive”.
For `O=C(CCl)NCO`, the Potency result in [1], in [2], in [6], in assay [8], in assay [9] and in assay [11] was “inactive” throughout. Further, the Potency entry in assay [12], in [14], in [18], in assay [15] and in assay [16] was “inactive” throughout. Besides, the activation in [13] (at 70.3 µM (top of the series)) was -9.09%.
`CCOP(=S)(OCC)Oc1ccc(Cl)cc1Cl`: the Potency entry in assay [19], in assay [2], in assay [3], in assay [6], in assay [8] and in assay [9] was “inactive” throughout. The Potency entry in assay [10], in assay [11], in [12], in assay [14], in assay [18] and in assay [15] was “inactive” throughout. In addition, the Potency result in assay [16] was “inactive”.
Regarding `O=P(O)(O)c1ccccc1`, the Potency result in assay [19], in assay [3], in assay [6], in assay [17], in assay [8] and in assay [9] was “inactive” throughout. In addition, the Potency entry in [10], in assay [11], in [12], in assay [14], in [18] and in assay [15] was “inactive” each time. For the same molecule, the Potency result in assay [16] is “inactive”. Further, the activation in assay [13] (at 70.3 µM (top of the series)) is 0.284%.
Turning to `COc1ccccc1OC`, the Potency result in assay [19], in assay [3], in assay [6], in assay [8], in assay [9] and in assay [10] was “inactive” in each case. In addition, the Potency entry in assay [12], in assay [14], in [18], in assay [15] and in assay [16] was “inactive” in each case. Besides, in assay [13] (at 70.3 µM (top of the series)), the activation is 21.9%.
With `CCC(=O)c1ccc(Cl)cc1`, the Potency entry in assay [1], in assay [19], in assay [3], in assay [6], in assay [9] and in assay [11] was “inactive” in each case. For the same molecule, the Potency entry in assay [18], in assay [15] and in assay [16] was “inactive” throughout.
For `CS(=O)(=O)c1ccc(C(=O)C2C(=O)CCCC2=O)c(Cl)c1COCC(F)(F)F`, the Potency result in assay [1], in assay [2], in assay [3], in assay [6], in assay [17] and in assay [8] was “inactive” each time. The Potency entry in assay [9], in assay [11], in assay [12], in assay [14], in assay [18] and in [15] was “inactive” in each case. Moreover, the Potency entry in [16] was “inactive”. Also, in assay [13] (at 70.3 µM (top of the series)), the activation is 14.7%.
For the molecule `C=CC1(C)OC(=O)N(c2cc(Cl)cc(Cl)c2)C1=O` (stereo unspecified), the Potency result in assay [1], in [3], in assay [6], in assay [17], in assay [8] and in assay [9] was “inactive” each time. In addition, the Potency entry in assay [11], in assay [12], in assay [14], in assay [18], in assay [15] and in assay [16] was “inactive” throughout. The Potency in assay [2] is 61.1 µM (active). The activation in [13] (at 70.3 µM (top of the series)) was -20.8% and -18.1%.
On to `CCOC(=O)N(C)N=O`, for which the Potency entry in assay [1], in assay [3], in assay [6], in assay [17], in assay [8] and in assay [9] was “inactive” each time. Also, the Potency result in assay [11], in assay [18], in assay [15] and in assay [16] was “inactive” in each case.
For `COC(=O)c1ccccc1CS(=O)(=O)NC(=O)Nc1nc(OC)cc(OC)n1`, the Potency result in [1], in assay [19], in assay [2], in [3], in assay [6] and in [8] was “inactive” in each case. Further, the Potency result in assay [9], in [10], in assay [11], in assay [12], in assay [14] and in assay [18] was “inactive” each time. The Potency entry in assay [15] and in assay [16] was “inactive” throughout. The activation in [13] (at 70.3 µM (top of the series)) is 1.94%.
With `CCOC(=O)NC(C)(C)Cc1ccc(Cl)cc1`, the Potency entry in [19], in [3], in assay [4], in assay [6], in [7] and in [17] was “inactive” in each case. The Potency result in [8], in assay [9], in [12], in assay [14], in assay [18] and in assay [15] was “inactive” each time. Further, the Potency result in assay [16] is “inactive”. The molecule was called inactive in [5]. Besides, in assay [13] (at 70.3 µM (top of the series)), the activation is 6.17%.
